A number with no mark means an inactive call. The rule behind the calls is not given here.
Experiment: Cy5 fluorescence quenching or enhancement artefacts, artefact control for HCV NS3 helicase inhibitor project, biochemical, LOPAC1280 (AID 687037)
Conditions: Cy5-DNA-NS3h complex fluorescence interference counterscreen

Row | Compound | fluorescence ratio (interference)
1 | C#CC(N)CCC(=O)O (stereo not given) | 1
2 | C=CCN1CCc2c(cc(O)c(O)c2Br)[C@@H](c2ccccc2)C1 | 1
3 | N=C(N)c1ccc(N)cc1 | 1
4 | O=C1C2C=CC=CC2=NC(=S)N1CCN1CCC(=C(c2ccc(F)cc2)c2ccc(F)cc2)CC1 (stereo not given) | 1
5 | N.N.O=C(O)C1(C(=O)O)CCC1.[Pt+2] | 1
6 | [Li+] | 1
7 | COc1cc2c(CCNC(C)=O)c[nH]c2cc1O | 1
8 | OC1(c2ccc(Cl)cc2)CCN(Cc2c[nH]c3ccccc23)CC1 | 0.9
9 | N=C(N)c1ccccc1 | 1
10 | CC(=O)SCC[N+](C)(C)C | 1
11 | COc1cccc(C(=O)NCCN2CCN(c3ccc(Cl)cc3)CC2)c1 | 1
12 | OCC1NCC(O)C(O)C1O (stereo not given) | 1
13 | C=C/C(C)=C/[C@@]1(C)SC(=O)C(C)=C1O | 1
14 | CCCOC(=O)c1c(-c2ccccc2)nc(CC)c(C(=O)SCC)c1CCC | 1
15 | Oc1ccc(C2CNCc3sccc32)cc1O (stereo not given) | 1
16 | Nc1ncnc2c1nc(Sc1ccc(Cl)cc1)n2C1OC2COP(=O)(O)O[C@@H]2[C@@H]1O (stereo not given in full) | 0.9
17 | O=C(O)CCC(C(=O)O)N1C(=O)c2ccccc2C1=O (stereo not given) | 1
18 | Nc1ncnc2c1nc(Br)n2C1OC2COP(=O)(O)O[C@@H]2C1O (stereo not given in full) | 0.9
19 | Nc1nc(Nc2ccccc2)nc2c1ncn2[C@@H]1O[C@H](CO)[C@H](O)C1O (stereo not given in full) | 1
20 | COc1ccc(NC(=O)/C=C/c2ccc(Cl)cc2)cc1 | 1
